About 1,700 (74%) of roughly 2,300 compounds were called active. No rule for the calls is given here. So high a share suggests a set chosen from earlier hits. This is one part of the list. Measured potencies and affinities stand elsewhere.

This test can be described thus: Confirmatory growth inhibition assay, Mycobacterium tuberculosis H37Rv, absence of glycerol (AID 449764).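 Also: growth read after 7 days of incubation.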 As to conditions: no glycerol; series mostly up to 100 µM.
Turning to `CCc1cc(C(=O)Nc2ccc(C)cc2Br)cs1`, the outcome was inactive.
The same measure for `CC(=O)CCSc1ncnc2sc(-c3ccccc3)cc12`: “inactive”; for `O=C(CCSc1ccc(Cl)cc1)NC12CC3CC(CC(C3)C1)C2`: “inactive”.
Then `Nc1cc(=O)[nH]c(SCc2csc(-c3ccccc3)n2)n1`, with “inactive”; and `CSc1ccccc1C(=O)NC1CCSc2ccccc21` (stereo not given), with “inactive”; and `Cc1cccc(COc2ccccc2/C=N/Nc2ccc([N+](=O)[O-])cc2)c1`, with “inactive”.
Regarding `CCCn1c(O)c(N=NC(=O)c2ccco2)c2ccccc21`, the compound was called inactive.
Regarding `CCn1nc(C)c(C(=O)Nc2cc(Oc3cc(C)cc(C)c3)cc([N+](=O)[O-])c2)c1C`, the call was inactive.
In the case of `Cc1c(Cl)c([N+](=O)[O-])nn1Cc1ccc(C(=O)N/N=C\c2cccc(Br)c2)o1`, the compound was classed as inactive.
`CN1C(=O)CC(c2ccccc2)C1=O` (stereo not given): the compound was called inactive.
Turning to `COc1ccc(OC)c(C(=O)NC(CC(N)=O)c2ccc(NCc3ccc(F)c(F)c3)c([N+](=O)[O-])c2)c1` (stereo not given), the result was inactive.
Regarding `Nc1ccc2oc(-c3cccs3)nc2c1`, the compound was classed as inactive.
The same measure for `Fc1cccc2sc(Nc3nc4cc5c(cc4s3)OCO5)nc12`: “inactive”; for `CC1=CC(=O)NP(=O)(Oc2ccc3ccccc3c2)N1` (stereo not given): “inactive”.
The same measure for `O=C(OCCN1C(=O)c2ccccc2C1=O)c1cc2ccccc2o1`: “inactive”.
The same measure for `C=CCc1cccc(CNc2cnc3ccccc3c2)c1O`: “inactive”; for `CNc1cccccc1=S`: “inactive”; for `COc1cc2cnc(-c3ccccc3)c(-c3ccc(C(F)(F)F)cc3)c2cc1OC`: “inactive”.
With `CCCCc1cc(=O)oc2cc(O)ccc12`, the result was inactive.
Then `Cc1n[nH]c(=S)n1/N=C/c1cccc(OCc2ccccc2)c1`, with “inactive”; and `COC(=O)c1cccc(C#CC(NP(=O)(c2ccccc2)c2ccccc2)c2ccccc2)c1` (stereo not given), with “inactive”; and `COc1ccc(NC(=O)CN(C)C(=O)c2n[nH]c3ccccc23)cc1`, with “inactive”.
The same measure for `CCOC(=O)c1cc(-c2cccc([N+](=O)[O-])c2)on1`: “inactive”; for `O=C(C1CCC1)N1CCN(S(=O)(=O)c2ccc(Br)cc2Cl)CC1`: “inactive”; for `CCCNC(=O)NC(=O)COc1ccc2oc3ccccc3c2c1`: “inactive”.
Then `COc1ccc(N=Cc2ccc(CNS(=O)(=O)c3ccc(Cl)cc3)o2)cc1`, with “inactive”; and `CCOC(=O)c1ccc(NC(=S)Nc2ccc3[nH]c(=O)[nH]c3c2)cc1`, with “inactive”.
For the compound `CCCN(C(=O)CCOc1ccc(C(C)(C)C)cc1)c1c(N)n(Cc2ccccc2)c(=O)[nH]c1=O`, the outcome was inactive.
On to `O=C(N/N=C/c1cn(-c2ccccc2)nc1-c1cccs1)c1ccc(Cl)cc1`, for which the outcome was inactive.
In the case of `c1ccc(CCNc2ncnc3c2cnn3-c2ccccc2)cc1`, the outcome was inactive.
In the case of `Nc1nc(-c2cccc(F)c2)cs1`, the outcome was inactive.
As for `c1ccc(NNC2=NCCCCC2)cc1`, the call was inactive.
For `Cc1ccc(CN2CCN(Cc3ccc(-n4cccn4)cc3C)CC2CCO)cc1` (stereo not given), the compound was classed as inactive.
The same measure for `C/C(=N\N(Cc1ccccc1)c1ccccc1)c1ccncc1`: “inactive”.
Regarding `O=C(NCc1ccc2c(c1)OCO2)c1c(O)nc2sccn2c1=O`, the call was inactive.
Then `CCOC(=O)C1CCN(C(=O)c2ccc3c(c2)NC(=O)/C(=C/c2ccccc2)S3)CC1`, with “inactive”.
Regarding `O=C(CCN1C(=O)/C(=C/c2ccccc2Cl)SC1=S)N1CCCC1`, the compound was classed as inactive.
With `Clc1ccc(-c2ccc(C=Nc3ccc(N4CCOCC4)cc3)o2)c(Cl)c1`, the compound was classed as inactive.
Take `O=C(c1ccccc1)c1c[nH]c(C(=O)NNc2ccccc2)c1`: the compound was classed as inactive.
Then `O=C(C[n+]1ccccc1)NNc1ccccc1`, with “inactive”.
The same measure for `O=C(CSc1nc(Nc2ccccc2)nc(N2CCOCC2)n1)Nc1cc(Cl)ccc1O`: “inactive”; for `CCOC(=O)c1cn[nH]c1N`: “inactive”; for `O=C(NNc1ccc([N+](=O)[O-])cc1)c1ccco1`: “inactive”.
The same measure for `CC(C)Oc1ccc(NC(=O)Oc2ccccc2)cc1`: “inactive”.
In the case of `COC(=O)C(NC(=O)c1ccc(OC)cc1)(Nc1ncc(S(=O)(=O)c2ccc([N+](=O)[O-])cc2)s1)C(F)(F)F` (stereo not given), the outcome was inactive.
The same measure for `N#C/C(=C1\CCCN1)c1nc(-c2ccccc2)cs1`: “inactive”; for `COC(=O)c1ccc(N/N=C/c2cc([N+](=O)[O-])cc(OC)c2O)cc1`: “inactive”.
Regarding `O=C(c1ccco1)N1CCN(C(=O)C2CC(c3ccc(Cl)c(Cl)c3)=NO2)CC1` (stereo not given), the compound was called inactive.
Turning to `CCCSC1=C(C#N)C(c2ccc(Cl)cc2Cl)CC(=O)N1` (stereo not given), the result was inactive.
On to `COc1ccc(S(=O)(=O)N(C)CC(=O)NCCCn2ccnc2)cc1Cl`, for which the compound was classed as inactive.
With `CC1CCC/C(=N\NC(=S)Nc2ccccc2)C1` (stereo not given), the outcome was inactive.
Then `Cc1nn(-c2ccccc2)c(Cl)c1/C=N/NC(=O)c1ccc(CNc2ccccc2)o1`, with “inactive”; and `Cc1cc(/C=C(/C#N)c2cccc(F)c2)c(C)n1-c1cccnc1`, with “inactive”.
The same measure for `COc1ccc2[nH]c(=O)c(CNc3cccc(C)c3)cc2c1`: “inactive”; for `CCOC(=O)c1ccc(NC(=O)CSc2ccc(-c3cccnc3)nn2)cc1`: “inactive”.
With `CC1(C)CN(c2ccccc2)N(C(=O)c2ccc(C#N)cc2)C1=O`, the outcome was inactive.
Take `C(=N\N1CCN(C2c3ccccc3-c3ccccc32)CC1)/c1ccccn1`: the call was inactive.
Then `CC(=O)c1ccc2c(c1)C1C(Cl)C(Sc3ccccc3[N+](=O)[O-])CC1C(c1ccccc1)N2` (stereo not given), with “inactive”; and `Cc1cn(-c2ccc(Br)cc2)[nH]c1=O`, with “inactive”; and `Nc1cnccc1C(=O)O`, with “inactive”.
Then `CC(NC(=O)c1ccccc1Br)C1CC2CCC1C2` (stereo not given), with “inactive”; and `O=C(NC1CCCCC1)C1CC(=O)N(c2cccc([N+](=O)[O-])c2)C1` (stereo not given), with “inactive”.
Then `Nn1c(SCc2ccccc2)nc2ccccc21`, with “inactive”; and `COc1ccc(-c2oc3ncnc(NCCCN4CCOCC4)c3c2-c2ccc(OC)cc2)cc1`, with “inactive”.
`O=c1[nH][nH]cc1C=Nc1ccc(Oc2ccccc2)cc1`: the compound was called inactive.
The same measure for `COc1ccc(NC(=O)C2C3C=CC(O3)C2C(=O)NCc2cccnc2)cc1` (stereo not given): “inactive”.
For `CC1CN(C(=S)SCC(=O)c2ccc([N+](=O)[O-])cc2)CC(C)O1` (stereo not given), the call was inactive.
Then `N#CC(c1cccc(Cl)c1)c1ccc2c(C(F)(F)F)cc(C(F)(F)F)nc2n1` (stereo not given), with “inactive”; and `CCc1n[nH]c(=S)n1/N=C/c1ccc(-c2ccc(Br)cc2)o1`, with “inactive”.
On to `CCCCOC(=O)c1ccc(NC(=S)NC(=O)c2c(Br)c(C)nn2C)cc1`, for which the result was inactive.
For the compound `CCn1c(SCC(=O)N(C)CCC#N)nc2cc(S(=O)(=O)N3CCOCC3)ccc21`, the outcome was inactive.
For the compound `COC(=O)C1=C(C)NC(=O)/C1=C\c1cc(C)n(-c2cccc(C)c2)c1C`, the result was inactive.
The same measure for `O=C(c1ccc(C#Cc2ccccc2)o1)N1CCN(c2ccccn2)CC1`: “inactive”; for `O=C(O)Cc1cnc[nH]1`: “inactive”; for `Cc1cc(/C=C/C(=O)O)c(C)n1-c1ccc(Cl)cc1`: “inactive”.
In the case of `O=C(CCN1C(=O)C2C3C=CC(C3)C2C1=O)Oc1ccc2ccccc2c1` (stereo not given), the outcome was inactive.
The same measure for `Cc1cc(C2=NNC(=NC3CCCCC3)SC2)c(C)n1-c1c(C)n(C)n(-c2ccccc2)c1=O`: “inactive”.
The same measure for `COC(=O)c1cccc(OC(N)=O)c1`: “inactive”; for `CCOc1ccc(-n2c(O)c(/C=N/Nc3nnc(C)c(=O)[nH]3)c3ccccc3c2=O)cc1`: “inactive”; for `COc1cccc(NC(=O)Nc2nc(SC(C)(C)C)ns2)c1`: “inactive”.
The same measure for `CN(C)S(=O)(=O)c1cccc(NC(=O)CCc2nc3sc4c(c3c(=O)[nH]2)CCCC4)c1`: “inactive”; for `Nc1ccc(-c2nc3ccc(-c4nc5ccccc5o4)cc3[nH]2)cc1`: “inactive”.
Turning to `CC(C)(C)c1nc(SCC(=O)Nc2nc3c(s2)CCCC3)c2ccccc2n1`, the result was inactive.
As to `O=C(Nc1cc(Oc2ccccc2)cc([N+](=O)[O-])c1)C12CC3CC(C1)CC(n1cnc(Cl)n1)(C3)C2`, the compound was classed as inactive.
Take `C/C(=N\NC(=O)c1cc2c(s1)CCC(C)C2)c1ccncc1` (stereo not given): the result was inactive.
Then `CCC1(c2ccccc2)NC(=O)N(CC(=O)Nc2ccc(S(=O)(=O)NC3=NCCCCC3)cc2)C1=O` (stereo not given), with “inactive”.
In the case of `Nc1cc(C(=O)OCC(=O)NNC(=O)c2cccs2)ccc1Cl`, the result was inactive.
The same measure for `CSc1ccc(CNC(=O)C2Cc3cc(S(=O)(=O)N4CCCCC4)ccc3N2C(C)=O)cc1` (stereo not given): “inactive”.
Regarding `Nc1ncc2[nH]cnc2n1`, the result was inactive.
The same measure for `O=C(COc1cc(O)c2c(=O)c3ccccc3oc2c1)OCc1ccccc1`: “inactive”.
Then `CCCc1ccc(OCc2ccccc2)c2c(=O)cc(C(=O)OCC)oc12`, with “inactive”.
In the case of `Cc1ccc(NC(=O)C2CCN(S(=O)(=O)c3ccc4c(c3)NC(=O)C(C)S4)CC2)c(Cl)c1` (stereo not given), the result was inactive.
Then `O=C(c1cc([N+](=O)[O-])ccc1N1CCOCC1)N1CCN(S(=O)(=O)c2cc(Cl)ccc2Cl)CC1`, with “inactive”; and `COc1ccc2c(C)nc(Nc3nc(C)c(C)c(=O)[nH]3)nc2c1`, with “inactive”; and `COc1ccc(N/C=C/c2nc(SC)nnc2C)cc1`, with “inactive”.
Then `COc1ccc(Oc2ccc(N/C=C/C(=O)C(C)(C)C)cc2)cc1`, with “inactive”; and `CCCOc1ccc(C(=O)c2nc3c(n2O)CCCCC3)cc1`, with “inactive”.
Then `CCCc1ncc(CN2CCCC(C(=O)Nc3ccc(-c4cccc(OC)c4)cc3)C2)cn1` (stereo not given), with “inactive”; and `N/C(=N\OC(=O)CCC1CCCC1)c1cccc([N+](=O)[O-])c1`, with “inactive”; and `Cc1ccccc1C(=O)Nc1ccc(N(C)C)c2ccccc12`, with “inactive”.
In the case of `O=C(N/N=C/c1ccc(Br)s1)c1cccs1`, the compound was called inactive.
Then `CCn1nnc(-c2ccc(N)cc2)n1`, with “inactive”; and `COc1ccc(C(C(O)C(=O)c2c[nH]c3ccccc23)N2CCN(c3ccc(OC)cc3)CC2)cc1` (stereo not given), with “inactive”; and `COc1ccc(N2CN=C3SCC(=O)N3C2)cc1`, with “inactive”.
The same measure for `CCOc1ccc(NC(=S)NC23CN4CN(CN(C4)C2)C3)cc1`: “inactive”; for `CCOC(=O)c1ccc(OC(=O)CCCCCN=C(N)N)cc1`: “inactive”.
In the case of `COc1ccccc1C(=O)NC(=Nc1nc2ccccc2o1)NC(=O)c1ccccc1OC`, the compound was classed as inactive.
The same measure for `O=C(CN1CCN(c2ccc(F)cc2)CC1)N1CCC(Cc2ccccc2)CC1`: “inactive”; for `CC(=Nc1ccc(C)c(C)c1)C1=C(O)CSC1=O`: “inactive”.
Then `CCOc1ccc(S(=O)(=O)N2CCN(C(=O)c3cc4c(s3)CCCC4)CC2)cc1`, with “inactive”.

The values above are taken from PubChem BioAssay AID449764 (Southern Research Specialized Biocontainment Screening …, 2010).
